Compound activity as filed in PubChem BioAssay.
Shown are actives, neighbours in structure and some others; about 1% of the full set was active somewhere.
Hsp90 block: displaces geldanamycin probe from tumor Hsp90 | NCI-N417 lysate Hsp90, Cy3B-geldanamycin FP displacement | inhibition, % at 30 µM | hit rate 0.35% among 64,000 | P07900;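 active = inhibition above 50%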
PKA inh: blocks human protein kinase A activity | P17612 | PKA Kemptide phosphorylation, Kinase-Glo ATP luminescence | inhibition, % at 6 µM | hit rate 0.1% among 65,000;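 active = inhibition above the screen-wide mean inhibition plus 3 SD, cut at about 21% in these data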
Cdc25B block: inhibitors of human Cdc25B phosphatase | P30305 | hit rate 0.1% among 65,000 | recombinant Cdc25B, OMFP fluorescence Ex485/Em525 | AID 368 | inhibition, %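 (compounds tested at 10 µM final in the well)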; in the data active = inhibition above about 50%
ROCK2 inh: blocks human Rho kinase 2 activity; hit rate 0.35% among 60,000; O75116; inhibition, % at 6 µM; AID 604; purified ROCK2, Kinase-Glo ATP depletion luminescence;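 active = inhibition above the screen-wide mean inhibition plus 3 SD, cut at about 18% in these data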
Target sequence (O75116 whole entry, looked up): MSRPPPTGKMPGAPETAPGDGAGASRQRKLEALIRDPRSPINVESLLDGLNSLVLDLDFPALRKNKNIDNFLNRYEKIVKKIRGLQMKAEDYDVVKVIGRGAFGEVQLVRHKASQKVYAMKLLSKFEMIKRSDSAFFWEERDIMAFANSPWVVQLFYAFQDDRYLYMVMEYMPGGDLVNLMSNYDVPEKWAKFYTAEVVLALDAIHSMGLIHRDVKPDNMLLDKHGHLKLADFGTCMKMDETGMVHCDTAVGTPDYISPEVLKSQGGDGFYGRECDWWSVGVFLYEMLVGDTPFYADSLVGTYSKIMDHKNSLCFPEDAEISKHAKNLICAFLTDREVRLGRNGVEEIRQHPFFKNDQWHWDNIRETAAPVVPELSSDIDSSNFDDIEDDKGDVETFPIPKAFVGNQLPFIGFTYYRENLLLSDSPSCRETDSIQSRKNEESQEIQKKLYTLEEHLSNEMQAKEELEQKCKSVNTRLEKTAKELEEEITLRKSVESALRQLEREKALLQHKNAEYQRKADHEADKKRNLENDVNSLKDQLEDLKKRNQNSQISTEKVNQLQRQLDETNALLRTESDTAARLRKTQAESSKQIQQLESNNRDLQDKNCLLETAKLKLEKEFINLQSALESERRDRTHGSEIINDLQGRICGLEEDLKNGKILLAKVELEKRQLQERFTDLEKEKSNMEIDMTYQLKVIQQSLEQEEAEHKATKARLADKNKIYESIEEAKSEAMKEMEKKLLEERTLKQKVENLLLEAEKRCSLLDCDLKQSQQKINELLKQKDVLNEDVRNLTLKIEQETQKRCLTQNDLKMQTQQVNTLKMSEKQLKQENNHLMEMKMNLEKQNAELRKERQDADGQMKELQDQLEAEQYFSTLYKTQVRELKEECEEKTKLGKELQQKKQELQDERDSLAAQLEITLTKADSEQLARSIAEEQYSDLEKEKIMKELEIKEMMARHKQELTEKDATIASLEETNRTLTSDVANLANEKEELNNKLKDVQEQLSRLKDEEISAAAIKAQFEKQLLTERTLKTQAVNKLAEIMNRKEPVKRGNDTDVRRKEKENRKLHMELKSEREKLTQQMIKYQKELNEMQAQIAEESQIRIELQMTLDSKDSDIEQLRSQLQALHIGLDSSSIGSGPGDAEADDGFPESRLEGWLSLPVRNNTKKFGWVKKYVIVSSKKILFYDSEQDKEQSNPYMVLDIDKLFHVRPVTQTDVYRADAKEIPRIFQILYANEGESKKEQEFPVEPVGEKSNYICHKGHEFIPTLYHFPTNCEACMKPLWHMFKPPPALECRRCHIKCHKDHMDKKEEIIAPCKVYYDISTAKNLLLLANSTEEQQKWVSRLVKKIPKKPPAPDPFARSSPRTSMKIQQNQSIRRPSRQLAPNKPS
DUSP1 inh: inhibitors of human MKP-1 phosphatase | recombinant MKP-1, OMFP hydrolysis fluorescence | inhibition, %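 (compounds tested at a single concentration somewhere between 10 and 100 µM)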 | hit rate 0.15% among 65,000 | AID 374;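 active = inhibition above about 50%, limit read from the data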
JNK3 inh: JNK3 (human) kinase inhibition; hit rate 0.61% among 60,000; purified JNK3 kinase activity, HTS; inhibition, % at 8 µM; P53779; in the data active = inhibition above about 17%
Redox H2O2: redox cycling H2O2 generation, MKP probe counter-screen. shares compounds with DUSP1 inh. DTT, phenol red/HRP. EC50, µM. 60 tested, under 10 active. AID 672; call rule not given here
Of the large screens only hits and unclear results are named; the others gave an inactive call (follow-up assays come after a bar, where shown).

Cc1c(OCc2ccc(C(=O)O)o2)ccc2c3c(c(=O)oc12)CCC3	none
[O-]/[N+](=C/c1ccc(F)cc1)c1ccccc1	DUSP1 inh 82 | Redox H2O2 inactive
Cc1cccc(N2CCN(C(=O)Cc3c(C(=O)O)[nH]c4ccc(Cl)cc34)CC2)c1C	DUSP1 inh 53 | Redox H2O2 inactive
Cc1ccc(C)n1-c1cccc(C(=O)O)c1	DUSP1 inh 50 | Redox H2O2 inactive
Cc1cccc(S(=O)(=O)c2c(N)n(Cc3ccco3)c3nc4ccccc4nc23)c1	none
O=C1c2ccccc2-c2onc3ccc(NCCCn4ccnc4)c1c23	Hsp90 block 140, JNK3 inh 38 | Redox H2O2 inactive
Cc1ccc(/C=C/C2=Cc3c(sc(NC(=O)CSc4n[nH]c(N)n4)c3C#N)C(C)(C)C2)o1	DUSP1 inh 69 | Redox H2O2 inactive
NC(=O)C(=O)O	none (no result: PKA inh, Cdc25B block, ROCK2 inh, DUSP1 inh, JNK3 inh)
COC(=O)c1ccc(Cn2cnc3ccccc3c2=O)cc1	none (no result: Hsp90 block, ROCK2 inh, JNK3 inh)
COc1ccc(NCc2cc3ccccc3[nH]c2=O)cc1	none
Cc1cnc(NC(=O)c2c(O)c3cccc4c3n(c2=O)CCC4)s1	none
O=C(Nc1ccccc1)c1ccc2nc(-c3ccco3)c(-c3ccco3)nc2c1	DUSP1 inh 59 | Redox H2O2 inactive
O=C1C(C2=C(O)c3ccccc3C2=O)=Nc2ccccc21	Hsp90 block 57, DUSP1 inh 91 | Redox H2O2 inactive
Cc1ccc(-c2csc(NC(=O)c3ccno3)n2)cc1	DUSP1 inh 53 (no result: ROCK2 inh, JNK3 inh) | Redox H2O2 inactive
Cc1cccc(C)c1NC(=O)C[N+](C)(C)C	none (no result: PKA inh, Cdc25B block, ROCK2 inh, DUSP1 inh, JNK3 inh)
O=C1Nc2ccccc2SC(c2ccccc2)C1O (centres undefined)	DUSP1 inh 58 | Redox H2O2 inactive
CCOc1cc(/C=C(/C#N)c2ccc(F)cc2)ccc1OCc1ccc(C(=O)O)o1	DUSP1 inh 54 | Redox H2O2 inactive
CSC(=N)N	none (no result: PKA inh, Cdc25B block, ROCK2 inh, DUSP1 inh, JNK3 inh)
COc1ccc(-c2cc3nc(C4CCN(C(=O)OC(C)(C)C)CC4)c(C(=O)O)cn3n2)cc1	DUSP1 inh 65 | Redox H2O2 inactive
Cc1cccc(Nc2ncc3c(n2)CC(c2ccco2)CC3=O)c1 (centres undefined)	none
N#Cc1c(NC(=O)c2ccc(Br)o2)n(-c2ccccc2)c2nc3ccccc3nc12	none | Redox H2O2 inactive
[N-]=[N+]=Nc1ccc(C(=O)CSC[C@H](NC(=O)CC[C@H](N)C(=O)O)C(=O)NCC(=O)O)cc1	none (no result: PKA inh, Cdc25B block, ROCK2 inh, DUSP1 inh, JNK3 inh)
Cc1ccc(OCCOCCn2ccnc2)c(Br)c1	none
Nc1nc(-c2ccccc2)nn1C(=O)Cc1ccccc1	none
